In ChEMBL document CHEMBL4513146, “CO-ADD screening of Karazin Kharkiv National University (Ukraine) compounds”:
Results with a measured potency or affinity are listed apart.

Tests used:
Staphylococcus aureus = conditions: Concentration 32 ug.mL-1;; ASSAY_TEST Inhibition of Bacterial Growth; detection method Absorption (OD600); MEDIA CAMHB; plate type 384well; NBS; CORNING #3640; time 18 hr
Escherichia coli = conditions: Concentration 32 ug.mL-1;; ASSAY_TEST Inhibition of Bacterial Growth; detection method Absorption (OD600); MEDIA CAMHB; plate type 384well; NBS; CORNING #3640; time 18 hr

Compound | Inhibition (Staphylococcus aureus) | Inhibition (Escherichia coli)
Cc1ccc(Nc2cc(C)n3c(=O)n(CCOc4ccc(F)cc4)nc3n2)cc1 | 8.99% | -0.82%
CC(C)c1ccc(N(Cc2ccccc2F)S(=O)(=O)c2cccn3cnnc23)cc1 | 2.39% | -0.79%
O=c1c2sccc2n2c(=O)n(Cc3ccc(F)cc3)nc2n1Cc1cccs1 | 13.21% | -2.41%
CC(C)c1nnc2c(=O)n(CC(=O)Nc3ccc(Br)cc3)c3ccccc3n12 | 9.7% | 7.11%
CCCCn1c(=O)c2sccc2n2c(CCC(=O)Nc3ccc(OC(F)(F)F)cc3)nnc12 | 0.43% | -8.31%
COc1cccc(NC(=O)Cn2nc3c(Oc4ccccc4)nccn3c2=O)c1 | 0.03% | -5.32%
Cc1[nH]c2ccccc2c1C(=O)CSc1nnc2c(=O)n(-c3ccc(F)c(F)c3)ccn12 | 13.1% | -2.33%
NC(=O)C1CCN(C(=O)CCc2nnc3c(N4CCCCC4)nc4ccccc4n23)CC1 | 14.39% | 0.84%
COc1ccc(N(Cc2ccccc2F)S(=O)(=O)c2ccc3nnc(C)n3c2)cc1 | 8.97% | -7.31%
Cc1ccccc1Oc1nccn2c(=O)n(CC(=O)Nc3cc(Cl)ccc3Cl)nc12 | 0.32% | -4.76%
O=C(Cn1nc2c3cc(-c4ccc(Cl)cc4)nn3ccn2c1=O)Nc1ccc2c(c1)OCO2 | 8.69% | 2.9%
CCOC(=O)c1ccccc1NC(=O)Cn1c(=O)c2nnc(C(C)C)n2c2ccccc21 | 9.86% | 0.49%
